# Data published in publication PMC11062922 (Nature Chemical Biology, 2023).
# Read-outs that look alike come from different tables or passages of the source.
# Experiments:
# [1] = tested on: AAK1; parameters: species or system human, MV4-11 + K-562 + COLO205 + SK-N-BE2 + OVCAR-8; conditions: read-out: apparent Kd, n = 1
# [2] = tested on: CSNK2A1;CSNK2A3; parameters: species or system human, MV4-11 + K-562 + COLO205 + SK-N-BE2 + OVCAR-8; conditions: read-out: apparent Kd, n = 1
# [3] = tested on: CSNK2A2; parameters: species or system human, MV4-11 + K-562 + COLO205 + SK-N-BE2 + OVCAR-8; conditions: read-out: apparent Kd, n = 1
# [4] = target: Q6ZSR9 (human, UniProt Q6ZSR9); parameters: species or system MV4-11 + K-562 + COLO205 + SK-N-BE2 + OVCAR-8; conditions: read-out: apparent Kd, n = 1
# [5] = tested on: BMP2K; parameters: species or system human, MV4-11 + K-562 + COLO205 + SK-N-BE2 + OVCAR-8; conditions: read-out: apparent Kd, n = 1
# [6] = tested on: CLK1; parameters: species or system human, MV4-11 + K-562 + COLO205 + SK-N-BE2 + OVCAR-8; conditions: read-out: apparent Kd, n = 1
# [7] = tested on: CLK4; parameters: species or system human, MV4-11 + K-562 + COLO205 + SK-N-BE2 + OVCAR-8; conditions: read-out: apparent Kd, n = 1
# [8] = tested on: GSK3A; parameters: species or system human, MV4-11 + K-562 + COLO205 + SK-N-BE2 + OVCAR-8; conditions: read-out: apparent Kd, n = 1
# [9] = tested on: GSK3B; parameters: species or system human, MV4-11 + K-562 + COLO205 + SK-N-BE2 + OVCAR-8; conditions: read-out: apparent Kd, n = 1
# [10] = tested on: MELK; parameters: species or system human, MV4-11 + K-562 + COLO205 + SK-N-BE2 + OVCAR-8; conditions: read-out: apparent Kd; compound concentrations:100 nM and 1000 nM (sheet 'Samples'); n = 1
# [11] = tested on: PKN1; parameters: species or system human, MV4-11 + K-562 + COLO205 + SK-N-BE2 + OVCAR-8; conditions: read-out: apparent Kd, n = 1
# [12] = tested on: PKN3; parameters: species or system human, MV4-11 + K-562 + COLO205 + SK-N-BE2 + OVCAR-8; conditions: read-out: apparent Kd; compound concentrations:100 nM and 1000 nM (sheet 'Samples'); n = 1
# [13] = tested on: GAK; parameters: species or system human, MV4-11 + K-562 + COLO205 + SK-N-BE2 + OVCAR-8; conditions: read-out: apparent Kd, compound concentrations: 100 nM and 1000 nM (sheet 'Samples'), n = 1
# [14] = tested on: PRKAG1; parameters: species or system human, MV4-11 + K-562 + COLO205 + SK-N-BE2 + OVCAR-8; conditions: read-out: apparent Kd; compound concentrations: 100 nM and 1000 nM (sheet 'Samples'), CATDS: 3.0243229141785101E-2; n = 1
# [15] = tested on: PAK4; parameters: species or system human, MV4-11 + K-562 + COLO205 + SK-N-BE2 + OVCAR-8; conditions: read-out: apparent Kd; compound concentrations: 100 nM and 1000 nM (sheet 'Samples'), CATDS: 0.130749402221499; n = 1
# [16] = compound concentrations:100 nM and 1000 nM (sheet 'Samples')
# Q6ZSR9, sequence (Q6ZSR9 whole entry, looked up): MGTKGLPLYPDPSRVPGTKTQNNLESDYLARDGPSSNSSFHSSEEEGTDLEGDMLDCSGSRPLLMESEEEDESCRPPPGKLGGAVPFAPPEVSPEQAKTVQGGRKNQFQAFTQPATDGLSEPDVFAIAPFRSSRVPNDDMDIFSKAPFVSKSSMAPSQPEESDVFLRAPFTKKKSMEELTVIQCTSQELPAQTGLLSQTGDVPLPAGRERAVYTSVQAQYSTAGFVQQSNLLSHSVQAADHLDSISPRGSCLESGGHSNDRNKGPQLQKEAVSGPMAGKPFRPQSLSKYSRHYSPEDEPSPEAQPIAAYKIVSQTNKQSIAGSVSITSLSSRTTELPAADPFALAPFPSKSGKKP
smiles,measurement,setting,value
O=C1N=C(N[C@H](CO)c2ccccc2)S/C1=C\c1ccc2ncccc2c1 [RO4554339-000],potency estimated from few doses,"[1]; compound concentrations: 100 nM and 1000 nM (sheet 'Samples'), CATDS: 0.10816447707824001",735 nM
same,potency estimated from few doses,"[2]; compound concentrations: 100 nM and 1000 nM (sheet 'Samples'), CATDS: 0.26590884807239001",111 nM
same,potency estimated from few doses,"[3]; compound concentrations: 100 nM and 1000 nM (sheet 'Samples'), CATDS: 0.32699476113935999",80.2 nM
same,potency estimated from few doses,"[4]; compound concentrations: 100 nM and 1000 nM (sheet 'Samples'), CATDS: 9.0735809704368106E-2",1320 nM
NS(=O)(=O)c1ccc(N/N=C2\C(=O)Nc3ccc(-c4cnco4)cc32)cc1 [GW276655_KCGS],potency estimated from few doses,[1]; [16],1180 nM
same,potency estimated from few doses,[5]; [16],518 nM
same,potency estimated from few doses,[4]; [16],782 nM
CC(C)(CO)CNC(=O)c1ccc2c(c1)/C(=N/Nc1ccc(S(N)(=O)=O)cc1)C(=O)N2 [GW301784X],potency estimated from few doses,[1]; [16],1820 nM
same,potency estimated from few doses,[5]; [16],1840 nM
same,potency estimated from few doses,[6]; [16],878 nM
same,potency estimated from few doses,[7]; [16],612 nM
same,potency estimated from few doses,[2]; [16],120 nM
same,potency estimated from few doses,[3]; [16],64.3 nM
same,potency estimated from few doses,[4]; [16],1600 nM
O=C1N=C(N[C@@H](CO)Cc2ccccc2)S/C1=C\c1ccc2ncccc2c1 [RO4509200-000],potency estimated from few doses,"[1]; compound concentrations: 100 nM and 1000 nM (sheet 'Samples'), CATDS: 0.15010438596183701",551 nM
same,potency estimated from few doses,"[5]; compound concentrations: 100 nM and 1000 nM (sheet 'Samples'), CATDS: 0.102719601142922",1460 nM
same,potency estimated from few doses,"[6]; compound concentrations: 100 nM and 1000 nM (sheet 'Samples'), CATDS: 0.20013343303713499",329 nM
same,potency estimated from few doses,"[7]; compound concentrations: 100 nM and 1000 nM (sheet 'Samples'), CATDS: 0.162916549975684",470 nM
same,potency estimated from few doses,"[4]; compound concentrations: 100 nM and 1000 nM (sheet 'Samples'), CATDS: 0.142532878113064",613 nM
CCn1c(-c2nonc2N)nc2cncc(Br)c21 [SB-738004],potency estimated from few doses,[1]; [16],517 nM
same,potency estimated from few doses,[6]; [16],1420 nM
same,potency estimated from few doses,[7]; [16],505 nM
same,potency estimated from few doses,[8]; [16],445 nM
same,potency estimated from few doses,[9]; [16],724 nM
same,potency estimated from few doses,[10],1660 nM
same,potency estimated from few doses,[11]; [16],553 nM
same,potency estimated from few doses,[12],1320 nM
same,potency estimated from few doses,[4]; [16],369 nM
O=C1N=C(NCCc2cccs2)S/C1=C\c1ccc2ncccc2c1 [RO4508348-000],potency estimated from few doses,"[1]; compound concentrations: 100 nM and 1000 nM (sheet 'Samples'), CATDS: 0.107531235495484",1290 nM
same,potency estimated from few doses,"[6]; compound concentrations: 100 nM and 1000 nM (sheet 'Samples'), CATDS: 0.103004978566102",1450 nM
same,potency estimated from few doses,"[2]; compound concentrations: 100 nM and 1000 nM (sheet 'Samples'), CATDS: 0.103993193967583",1410 nM
same,potency estimated from few doses,"[3]; compound concentrations: 100 nM and 1000 nM (sheet 'Samples'), CATDS: 0.109129966582831",1250 nM
same,potency estimated from few doses,"[4]; compound concentrations: 100 nM and 1000 nM (sheet 'Samples'), CATDS: 0.123024935972758",947 nM
CNCC1CCn2c(c(C3=C(c4cn(C)c5ccccc45)C(=O)NC3=O)c3ccccc32)C1 (stereo not shown) [RO0318676-000],potency estimated from few doses,"[1]; compound concentrations: 100 nM and 1000 nM (sheet 'Samples'), CATDS: 2.7439250549300399E-2",1910 nM
same,potency estimated from few doses,[13]; CATDS: 3.3618066019117501E-2,961 nM
same,potency estimated from few doses,"[8]; compound concentrations: 100 nM and 1000 nM (sheet 'Samples'), CATDS: 6.7317846208259105E-2",171 nM
same,potency estimated from few doses,"[9]; compound concentrations: 100 nM and 1000 nM (sheet 'Samples'), CATDS: 7.2494529815898601E-2",146 nM
same,potency estimated from few doses,"[11]; compound concentrations: 100 nM and 1000 nM (sheet 'Samples'), CATDS: 2.8488431691069401E-2",1650 nM
same,potency estimated from few doses,[14],1340 nM
same,potency estimated from few doses,"[4]; compound concentrations: 100 nM and 1000 nM (sheet 'Samples'), CATDS: 2.7484619244742201E-2",1890 nM
NS(=O)(=O)c1cccc(-c2ccc3c(NC(=O)C4CC4)n[nH]c3c2)c1 [SB-741905],potency estimated from few doses,"[1]; compound concentrations: 100 nM and 1000 nM (sheet 'Samples'), CATDS: 0.126213197239569",1210 nM
same,potency estimated from few doses,"[4]; compound concentrations: 100 nM and 1000 nM (sheet 'Samples'), CATDS: 0.101605627816376",2410 nM
Cn1cc(C=C2C(=O)Nc3cccnc32)c2ccccc21 [GW441756X],potency estimated from few doses,"[1]; compound concentrations: 100 nM and 1000 nM (sheet 'Samples'), CATDS: 0.22645425815754",1250 nM
same,potency estimated from few doses,"[5]; compound concentrations: 100 nM and 1000 nM (sheet 'Samples'), CATDS: 0.330795354292378",609 nM
same,potency estimated from few doses,"[4]; compound concentrations: 100 nM and 1000 nM (sheet 'Samples'), CATDS: 0.24113419116187701",1090 nM
COc1cccc(C2=C(c3c(C)n(C)c4ccccc34)C(=O)NC2=O)c1 [RO3300167-000],potency estimated from few doses,"[1]; compound concentrations: 100 nM and 1000 nM (sheet 'Samples'), CATDS: 7.9667560611670199E-2",1520 nM
same,potency estimated from few doses,[15],582 nM
same,potency estimated from few doses,"[4]; compound concentrations: 100 nM and 1000 nM (sheet 'Samples'), CATDS: 7.9945675311768105E-2",1510 nM
O=C1N=C(NCCc2ccccc2Cl)S/C1=C\c1ccc2ncccc2c1 [RO4498484-000],potency estimated from few doses,"[1]; compound concentrations: 100 nM and 1000 nM (sheet 'Samples'), CATDS: 7.0672381673146406E-2",1000 nM
same,potency estimated from few doses,"[6]; compound concentrations: 100 nM and 1000 nM (sheet 'Samples'), CATDS: 0.163722912511999",151 nM
same,potency estimated from few doses,"[7]; compound concentrations: 100 nM and 1000 nM (sheet 'Samples'), CATDS: 0.193469538942661",114 nM
same,potency estimated from few doses,"[2]; compound concentrations: 100 nM and 1000 nM (sheet 'Samples'), CATDS: 0.166165421111277",147 nM
same,potency estimated from few doses,"[3]; compound concentrations: 100 nM and 1000 nM (sheet 'Samples'), CATDS: 0.20425555691522501",105 nM
same,potency estimated from few doses,[13]; CATDS: 6.92626012786898E-2,1060 nM
same,potency estimated from few doses,"[4]; compound concentrations: 100 nM and 1000 nM (sheet 'Samples'), CATDS: 7.2207205601376195E-2",937 nM
CCC(CC)(CC)n1cnc2c(N)ncnc21 [SKF-97620],potency estimated from few doses,"[1]; compound concentrations: 100 nM and 1000 nM (sheet 'Samples'), CATDS: 2.5595683701841399E-2",1620 nM
same,potency estimated from few doses,"[6]; compound concentrations: 100 nM and 1000 nM (sheet 'Samples'), CATDS: 2.7794407506576899E-2",1260 nM
same,potency estimated from few doses,"[7]; compound concentrations: 100 nM and 1000 nM (sheet 'Samples'), CATDS: 2.9101207913204901E-2",1100 nM
COc1ccccc1CNC1=NC(=O)/C(=C/c2ccc3ncccc3c2)S1 [RO4503315-000],potency estimated from few doses,"[1]; compound concentrations: 100 nM and 1000 nM (sheet 'Samples'), CATDS: 7.6030940071323702E-2",908 nM
same,potency estimated from few doses,"[6]; compound concentrations: 100 nM and 1000 nM (sheet 'Samples'), CATDS: 0.30628277203205201",30.8 nM
same,potency estimated from few doses,"[7]; compound concentrations: 100 nM and 1000 nM (sheet 'Samples'), CATDS: 0.47450505844259699",14.8 nM
same,potency estimated from few doses,"[2]; compound concentrations: 100 nM and 1000 nM (sheet 'Samples'), CATDS: 0.129899516900844",197 nM
same,potency estimated from few doses,"[3]; compound concentrations: 100 nM and 1000 nM (sheet 'Samples'), CATDS: 0.121862828094444",231 nM
same,potency estimated from few doses,"[4]; compound concentrations: 100 nM and 1000 nM (sheet 'Samples'), CATDS: 7.7270195347091397E-2",858 nM
